Measured values reported in PubChem BioAssay AID463173 (ICCB-Longwood Screening Facility, Harvard Medical School, 2010).
The whole screen tested about 52,000 compounds, of which about 1,700 (3.3%) were called active. This is one part of a sample in which actives are shown more often than they occur. No stated cut-off is given here; in the data, active means survival mostly below about 52% (no sharp cut-off); inactive means mostly above about 56%.

test system: Wild type; experiment: S. aureus survival, RN4220 and DeltatarO strains – OD600, teichoic acid synthesis inhibitors, primary screen (AID 463173); conditions: S. aureus RN4220 wild type/DeltatarO growth, OD600, 18 h, hits give low values, screened at 18.75 µg/mL (by protocol)

Row | SMILES | survival
1 | Cc1cccc(C)c1-n1ncc(C(=O)NCCN2CCOCC2)c1C1CCN(C(=O)OC(C)(C)C)CC1 | 75% (inactive)
2 | Cc1cccc(-c2noc(CN(C(=O)COc3ccc(C(C)C)cc3)C(C)C)n2)c1 | 3% (active)
3 | Cc1ccc2[nH]c(=O)c3cc(C(=O)N(CCCOC(C)C)Cc4ccco4)sc3c2c1 | 71% (inactive)
4 | Cc1ccc2nc(CSc3nnc(NC(=O)COc4ccccc4)s3)cc(=O)n2c1 | 63% (inactive)
5 | Cc1cccc(N2CCN(C(=O)C3CCN(c4ncnc5c4nc4n5CCCCC4)CC3)CC2C)c1 (configuration not stated) | 1% (active)
6 | CCOc1ccc(NC(=O)c2ccc(-c3cccc(Cl)c3C)o2)cc1 | 66% (inactive)
7 | Cc1ccccc1C(=O)Nc1sc2c(c1C(=O)N1CCCCC1)CCC(C)C2 (configuration not stated) | 36% (inactive)
8 | Cc1ccc(CN2c3ccccc3-c3nc(SCC(=O)NCc4ccccc4)ncc3S2(=O)=O)cc1 | -1% (active)
9 | Cc1c(Cl)cccc1NC(=O)CC(c1cccs1)N1Cc2ccccc2C1=O (configuration not stated) | 0% (active)
10 | CCCSc1ncnc2c1c(-c1ccccc1)cn2-c1ccccc1OC | 1% (active)
11 | CCn1c(SCCOc2ccccc2F)nc2ccccc21 | -1% (active)
12 | O=C(CCSCc1cccc(Cl)c1)NCCc1ccc(Cl)cc1 | 67% (inactive)
13 | CCCN1C(=O)c2[nH]nc(-c3ccccc3O)c2C1c1cccc(OCc2ccccc2)c1 (configuration not stated) | 42% (inactive)
14 | O=C(NCc1ccccc1F)C(=O)NCC(c1ccc2c(c1)OCO2)N1CCOCC1 (configuration not stated) | 71% (inactive)
15 | COc1cccc(Nc2sc(C(=O)c3ccc(F)cc3)c(N)c2C(=O)NCc2ccc(Cl)cc2)c1 | 0% (active)
16 | COc1ccc(N2CCN(CC(=O)c3ccc(OC)c(OC)c3)CC2)cc1 | 106% (inactive)
17 | CCCn1c2ccccc2c2cnn(CC(=O)NCc3ccccc3Cl)c(=O)c21 | 120% (inactive)
18 | CC1CCN(c2ccc(NC(=O)c3cccc(Cl)c3)cc2C(=O)O)CC1 | 76% (inactive)
19 | O=C(CCc1ccccc1)NC1CC(=O)N(c2cccc(F)c2)C1 (configuration not stated) | 81% (inactive)
20 | COc1c(Cl)cc(Cl)cc1C(=O)Nc1cccc(-c2nc3ccccc3o2)c1C | 125% (inactive)
21 | Cc1cccc(NC(=O)C(=O)NCCc2csc(-c3ccc(F)cc3)n2)c1C | 75% (inactive)
22 | COc1cccc(CNC(=O)Cn2c(SCC(=O)Nc3ccc(C)c(C)c3)nc3ccccc32)c1 | 76% (inactive)

Row | SMILES | survival
23 | CCOc1ccc(NC(=O)Cn2c(=O)oc3cc(S(=O)(=O)NC4CCCC4)ccc32)cc1 | 81% (inactive)
24 | CCN(CC)c1cc(NC2CCCCC2)c2c3c(onc13)-c1ccccc1C2=O | 5% (active)
25 | COc1cccc(/C=N/n2c(N)nc3ccccc32)c1OC | 103% (inactive)
26 | CC1=C(C(=O)Nc2ccccc2)C(c2ccc(Br)cc2)n2nc(CCCO)nc2N1 (configuration not stated) | 79% (inactive)
27 | COc1ccc(-c2csc3ncnc(Nc4cccc(F)c4)c23)cc1 | -3% (active)
28 | Cc1ccccc1C(=O)Nc1ccccc1-c1nc(-c2ccccc2)no1 | 95% (inactive)
29 | O=C(Cn1c(=O)n(CCc2ccccc2)c(=O)c2cccnc21)Nc1ccc(F)cc1 | 80% (inactive)
30 | Cn1cc(S(=O)(=O)N2CCCCCC2)cc1C(=O)N1CCN(c2ccc(F)cc2)CC1 | 71% (inactive)
31 | O=C(NCc1ccc(Cl)cc1)c1cc2ccc3cccnc3c2[nH]1 | 49% (inactive)
32 | Cn1c(=O)c2c(nc(Oc3ccccc3)n2Cc2c(Cl)cccc2Cl)n(C)c1=O | 73% (inactive)
33 | CCC(C)NC(=O)Cn1c(=O)n(CC2CCC(C(=O)NC)CC2)c(=O)c2sccc21 (configuration not stated) | 70% (inactive)
34 | CN(C)CCNC(=O)c1ccc(-n2c(-c3ccccc3)cc3c2CCCCC3)cc1 | 17% (inactive)
35 | CCSc1oc(-c2cccs2)nc1S(=O)(=O)c1ccc(Br)cc1 | 51% (inactive)
36 | COc1ccc(OC)c(Nc2nc3ccccc3n3c(C)nnc23)c1 | 83% (inactive)
37 | Cc1cccc(N2CCN(CCNC(=O)Nc3ccc(Cl)cc3)CC2)c1C | 87% (inactive)
38 | COc1ccc(-n2ccnc(NCc3ccc(C)cc3)c2=O)cc1OC | 87% (inactive)
39 | COCCCNC(=O)C1CCN(c2ncnc3c2nc2n3CCCCC2)CC1 | 89% (inactive)
40 | CCc1c(CN2CCN(c3ccc(F)cc3)CC2)csc1C | 75% (inactive)
41 | Cc1ccc(NC(=O)C(=O)NCC(c2ccc3c(c2)OCO3)N2CCN(c3ccccc3)CC2)cc1 (configuration not stated) | 75% (inactive)
42 | O=C(NCCCN1CCN(c2ccccc2)CC1)c1nnc(Cc2ccc(F)cc2)o1 | 98% (inactive)
43 | CCOC(=O)c1ccc(NC(=O)CN2c3ccccc3S(=O)(=O)c3ccccc32)cc1 | 121% (inactive)
44 | CCCN(CCC)CC(O)Cn1cc(/C=C/C(=O)c2ccc(OC)cc2)c2ccccc21 (configuration not stated) | 1% (active)

Row | SMILES | survival
45 | O=C(NCc1ccccc1)c1ccc(NC(=O)c2nsc3ccccc23)cc1 | 55% (inactive)
46 | COc1ccc(C2C=C(c3ccccc3)Nc3nc(NS(=O)(=O)c4ccc(Cl)cc4)nn32)cc1 (configuration not stated) | 0% (active)
47 | COc1ccc(CNC(=O)c2cc3oc4ccccc4c3n2C)cc1OC | 64% (inactive)
48 | CC1=C(c2ccc(C)cc2)S(=O)(=O)N(Cc2ccc(C(=O)Nc3ccccc3C)cc2)C1=O | 78% (inactive)
49 | CCN(CC)C(=O)c1sc(NC(C)=O)c(C(=O)OC)c1C | 108% (inactive)
50 | CCOc1ccc(N2CC(c3nc4ccccc4n3CCC3CCCCC3)CC2=O)cc1 (configuration not stated) | 29% (inactive)
51 | CCCn1c2ccccc2c2cnn(CC(=O)N(CCCOC(C)C)Cc3ccco3)c(=O)c21 | 76% (inactive)
52 | CC(C)(C)c1ccc(C(=O)NCC(c2ccco2)S(=O)(=O)c2ccccc2)cc1 (configuration not stated) | 70% (inactive)
53 | O=C(Cn1c(=O)sc2ccccc21)OCc1ccccc1 | 118% (inactive)
54 | Fc1cccc(-c2cc3nc4c(c(NCCCN5CCOCC5)n3n2)CCCC4)c1 | 103% (inactive)
55 | Cn1cc(S(=O)(=O)c2ccccc2)c(=O)c2cc(F)c(N3CCN(c4ccccc4)CC3)cc21 | 135% (inactive)
56 | COc1ccccc1-c1cc(C(=O)N2CCN(c3ccccc3)CC2)no1 | -10% (active)
57 | COc1cc2nc(Nc3cccc(F)c3)nc(N)c2cc1OC | 89% (inactive)
58 | Cc1cccc2sc(N3CCN(C(=O)CS(=O)(=O)c4ccc(F)cc4)CC3)nc12 | 73% (inactive)
59 | CCCNC(=O)CCCN1C(=O)CCn2nc(-c3cccn3C)cc21 | 71% (inactive)
60 | Cc1ccccc1C(=O)Nc1ccc2c(c1)CCCN2C(=O)c1cccs1 | 77% (inactive)
61 | CCOc1ccc(Nc2ncnc3c2cnn3-c2ccc(F)cc2)cc1 | 60% (inactive)
62 | COc1cc(Cl)c(C)cc1NC(c1ccccc1)c1nnc(-c2ccccc2Cl)o1 (configuration not stated) | 75% (inactive)
63 | CC(=O)Nc1ccc(NC(=O)CSc2nccn2Cc2ccc3c(c2)OCO3)cc1 | 72% (inactive)
64 | Cc1ccc(C(=O)NCC(c2ccco2)S(=O)(=O)c2cccs2)cc1C (configuration not stated) | 99% (inactive)
65 | Cc1cccc(N2CCN(C(=O)Cn3c(=O)c4cccn4c4ccc(F)cc43)CC2)c1C | 85% (inactive)
66 | Cc1ccc(C)c(N2CCN(c3nc4ccccc4c(=O)n3-c3ccc(Cl)cc3)CC2)c1 | 78% (inactive)

Row | SMILES | survival
67 | COc1cccc(CNC(=O)c2ccc3c(c2)N(C)C(=O)C2CCCCN32)c1 (configuration not stated) | 68% (inactive)
68 | Cc1ccc(Sc2c(C)nn(-c3ccccc3)c2OC(=O)CC(C)C)cc1 | 45% (inactive)
69 | CCCCN(CC)CCNC(=O)c1cn(CCOC)c(=O)c2c1c1ccccc1n2C | 89% (inactive)
70 | CN(Cc1ccco1)C(=O)c1ccc2c(c1)N(Cc1ccccc1F)C(=O)c1ccccc1S2 | 115% (inactive)
71 | O=C(Cn1cnc2nc3c(cc2c1=O)CCCC3)N1CCN(c2cccc(C(F)(F)F)c2)CC1 | 14% (active)
72 | COc1ccc(C(=O)N(CC(=O)NC2CCCC2)C2CCCCC2)cc1OC | 106% (inactive)
73 | CCOC(=O)c1cnc(N2CCN(c3cccc(C)c3C)CC2)c2ccccc12 | 85% (inactive)
74 | COc1ccc(CNc2nc(-c3ccc(OC)cc3)cc(C(F)(F)F)n2)cc1 | -5% (active)
75 | Cc1cc(C)cc(NC(=O)N2CCN(C(=O)c3nsc4ccccc34)CC2)c1 | 78% (inactive)
76 | CCc1ccccc1NC(=O)C(C)n1c(=O)cc(C)c2c(C)nn(-c3ccccc3)c21 (configuration not stated) | 72% (inactive)
77 | CCOC(=O)C1C(=O)N(C(=O)c2cncc(Br)c2)CC1c1ccccc1 (configuration not stated) | 112% (inactive)
78 | COc1ccccc1C1Nc2ccccc2-n2c(-c3ccccc3)c3c(=O)n(C)c(=O)n(C)c3c21 (configuration not stated) | 65% (inactive)
79 | CCCOc1ccc(Cn2c(=O)sc3ccccc32)cc1 | -4% (active)
80 | CCCOc1ccc(CNC(=O)Cn2cc3c(n2)-c2c(oc(C(=O)N4CCOCC4)c2C)CC3)cc1 | 96% (inactive)
81 | COc1cccc(C(=O)Nc2ccccc2-c2nc3ccccc3s2)c1 | 42% (inactive)
82 | COC(=O)CCN(C(=O)C1CCN(S(=O)(=O)c2c(C)noc2/C=C/c2ccccc2F)CC1)c1ccccc1 | 126% (inactive)
83 | O=C(CSc1n[nH]c(-c2ccc(F)cc2)n1)N1CCN(c2ccc(F)cc2)CC1 | -6% (active)
84 | Cc1ccc(NC(=O)Cn2c(=O)n(Cc3ccco3)c(=O)c3ccc(C(=O)NC4CCCC4)cc32)c(C)c1 | 87% (inactive)
85 | CCOC(=O)c1sc2cccc(F)c2c1S(=O)(=O)NCc1ccccc1Cl | 130% (inactive)
86 | COc1ccc(-c2csc(=Nc3ccccc3)n2CCO)cc1F | 63% (inactive)
87 | COc1ccc(N2CCN(S(=O)(=O)c3cc(Br)cc4c3N(C(=O)C3CC3)CC4)CC2)cc1 | 90% (inactive)
